Common to all, as to type: functional
Assay [1] deals with Plasmodium falciparum. Nature of the assay: GSK_TCMDC: Inhibition of Plasmodium falciparum 3D7 in whole red blood cells, using parasite LDH activity as an index of growth. Test compounds present at 2uM.
For assay [2], the system named is Plasmodium falciparum. The assay is described as follows: GSK_TCMDC: Inhibition of Plasmodium falciparum Dd2 in whole red blood cells, using parasite LDH activity as an index of growth. Test compounds present at 2uM.
Assay [3] relates to HepG2. Nature of the assay: GSK_TCMDC: Percent inhibition of human HepG2 cell line. Test compounds present at 10uM.

The record followed here is ChEMBL document CHEMBL1157539, “Thousands of chemical starting points for antimalarial lead identification” (Nature, 2010).

The Inhibition is the relative decrease from the control value, in per cent. For `CC1CCCC(C)N1C[C@@H](O)CNS(=O)(=O)c1cccc(C(F)(F)F)c1.Cl` (stereo partly specified), the Inhibition in assay [1] was 99%; in assay [2], 2%; in assay [3], 4%.
The matching figures for `Cc1cccc2nc(-c3ccc(-c4cccc(NC(=O)C(C)CN5CCN(C)CC5)c4)s3)[nH]c12` (stereo unspecified): 97%, 75% and 11%.
Take `COc1ccc(CNc2ccnc3cc(OC)ccc23)cc1`: the figures for the Inhibition in assay [1], in assay [2] and in assay [3] were 100%, 74% and 7%, respectively.
The matching figures for `COc1ccc(C(=O)N2CCC3(CC2)C(=O)N(CC(=O)NCC2CCCCC2)CN3c2ccccc2)c(OC)c1`: 100%, 99% and 6%.
The like results for `Cc1ccccc1Cc1cccc(/N=C(\N)Nc2ccc(Cl)cc2)n1` were, in that order, 91%, 56% and 48%.
Take `CN(c1ccc(F)cc1)S(=O)(=O)c1ccc(Cl)c(C(=O)Nc2cccc(C#N)c2)c1`: the Inhibition in assay [1] is given as 95%; in assay [2], 58%; in assay [3], 5%.
The like results for `O=C(Nc1ccccc1-c1ccccc1)C1CCCN1C(=O)Nc1ccc(Cl)cc1` (stereo unspecified) were, in that order, 96%, 90% and 0%.
The like results for `COc1ccc(Br)cc1/C=C/C(=O)Nc1ccc(C2CCN(C)CC2)cc1.O=CO` were, in that order, 100%, 61% and 11%.
The matching figures for `Cc1nc2ccccc2c(=O)n1/N=C/c1ccccc1[N+](=O)[O-]`: 94%, 26% and 0%.
Take `Nc1nc(N)c2c(Oc3cccnc3)cccc2n1`: the values for the Inhibition in assay [1], in assay [2] and in assay [3] were 93%, 0% and 65%, respectively.
The like results for `CCn1c(Sc2ccc([N+](=O)[O-])c(C#N)c2)nnc1-c1ccc(Cl)cc1` were, in that order, 93%, 7% and 2%.
The matching figures for `Cc1noc(C)c1CN1Cc2ccccc2OC2(CCN(Cc3c[nH]c4cnccc34)CC2)C1.O=C(O)C(F)(F)F`: 89%, 12% and 19%.
